Measurements as given in PubChem BioAssay AID1159580 (chemical genetic matrix, 2015).
“And” between values parts separate entries of the source, which are not always exact repeats. Equal values may be shown once. Among all 5,500 compounds or so, about 2,000 (36%) were called active. Not shown: some 18% with an inconclusive outcome. Cut-off read from the data, not from the text of the source: active = normalized growth mostly below about 0.91 (no sharp cut-off); inconclusive = no clear call, values can overlap the other calls; inactive = mostly above about 0.92. Some of the results follow.

Assay: chemical genetic growth profiling, strain panel (AID 1159580);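 note: tested at 20 µM; growth read once vehicle control cultures reached saturation at 30 °C; 1 = growth at the plate median or of vehicle wells; lower values mean less growth of the strain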
Conditions: S. cerevisiae deletion strains, growth OD

Measured: normalized growth

O=C(O)[C@H](O)[C@@](O)(Cc1ccc(O)cc1)C(=O)O
inactive: locus YAL013W, strain DEP1, stronger effect = lower value 1.04 | locus YAL021C, strain ccr4, stronger effect = lower value 1 | locus YAL026C, strain drs2, stronger effect = lower value 1 | locus YAL030W, strain snc1, stronger effect = lower value 1.01 | locus YBL061C, strain skt5, stronger effect = lower value 1.01 | locus YBR009C, strain hhf1, stronger effect = lower value 1.01 | locus YBR021W, strain FUR4, stronger effect = lower value 1.02 | locus YBR023C, strain chs3, stronger effect = lower value 1.02 | locus YBR171W, strain sec66, stronger effect = lower value 1.02 | locus YBR229C, strain ROT2, stronger effect = lower value 1.02 | locus YBR231C, strain swc5, stronger effect = lower value 1.01 | locus YBR279W, strain paf1, stronger effect = lower value 1.01 | locus YCL011C, strain gbp2, stronger effect = lower value 1.01 | locus YCL016C, strain dcc1, stronger effect = lower value 1.02 | locus YCL029C, strain bik1, stronger effect = lower value 1.02 | locus YCL061C, strain MRC1, stronger effect = lower value 1.02 | locus YCL069W, strain vba3, stronger effect = lower value 1 | locus YCR088W, strain abp1, stronger effect = lower value 1.01 | locus YDL005C, strain med2, stronger effect = lower value 0.996 | locus YDL035C, strain GPR1, stronger effect = lower value 1.06 | locus YDL040C, strain nat1, stronger effect = lower value 1 | locus YDL074C, strain BRE1, stronger effect = lower value 1.06 | locus YDL101C, strain DUN1, stronger effect = lower value 1.03 | locus YDL134C, strain PPH21, stronger effect = lower value 1.02 | locus YDL185W, strain tfp1, stronger effect = lower value 0.992 | locus YDL192W, strain arf1, stronger effect = lower value 1.03 | locus YDR001C, strain nth1, stronger effect = lower value 1.02 | locus YDR069C, strain doa4, stronger effect = lower value 1.01 | locus YDR101C, strain arx1, stronger effect = lower value 1.02 | locus YDR137W, strain rgp1, stronger effect = lower value 1.03 | locus YDR159W, strain sac3, stronger effect = lower value 1 | locus YDR162C, strain NBP2, stronger effect = lower value 1.06 | locus YDR195W, strain ref2 0.989 | locus YDR297W, strain sur2, stronger effect = lower value 1.01 | locus YDR318W, strain mcm21, stronger effect = lower value 1.01 | locus YDR334W, strain swr1, stronger effect = lower value 1.01 | locus YDR335W, strain msn5, stronger effect = lower value 1 | locus YDR388W, stronger effect = lower value 1 | locus YDR392W, strain spt3, stronger effect = lower value 0.976 | locus YDR502C, strain sam2, stronger effect = lower value 0.995 | locus YEL003W, strain gim4, stronger effect = lower value 0.999 | locus YEL037C, strain rad23, stronger effect = lower value 1 | locus YEL061C, strain CIN8 (second series), stronger effect = lower value 0.999 | locus YER015W, strain faa2, stronger effect = lower value 1 | locus YER016W, strain bim1, stronger effect = lower value 1 | locus YER110C, stronger effect = lower value 0.992 | locus YER111C, strain swi4, stronger effect = lower value 1 | locus YER155C, strain BEM2 (second series), stronger effect = lower value 1.01 | locus YER155C, strain BEM2, stronger effect = lower value 1.01 | locus YER167W, strain BCK2, stronger effect = lower value 1.02 | locus YFR010W, strain ubp6, stronger effect = lower value 1.01 | locus YGL078C, strain dbp3, stronger effect = lower value 1.01 | locus YGL086W, strain mad1, stronger effect = lower value 1.01 | locus YGL167C, strain pmr1, stronger effect = lower value 1.01 | locus YGL173C, strain kem1, stronger effect = lower value 1.02 | locus YGL227W, strain vid30, stronger effect = lower value 1.01 | locus YGL240W, strain doc1, stronger effect = lower value 1.01 | locus YGL248W, strain PDE1, stronger effect = lower value 1.03 | locus YGL253W, strain hxk2, stronger effect = lower value 1.01 | locus YGR078C, strain PAC10, stronger effect = lower value 1.03 | locus YGR135W, strain pre9, stronger effect = lower value 0.987 | locus YGR252W, strain gcn5, stronger effect = lower value 0.966 | locus YHR013C, strain ard1, stronger effect = lower value 1.02 | locus YHR027C, strain rpn1, stronger effect = lower value 1.02 | locus YHR030C, strain SLT2, stronger effect = lower value 1.02 and 1.01 | locus YHR079C, strain IRE1 (second series), stronger effect = lower value 1 | locus YHR079C, strain IRE1, stronger effect = lower value 1 | locus YHR094C, strain hxt1, stronger effect = lower value 0.999 | locus YHR129C, strain ARP1, stronger effect = lower value 1.02 | locus YHR142W, strain chs7, stronger effect = lower value 1.02 | locus YHR200W, strain rpn10, stronger effect = lower value 0.996 | locus YIL066C, strain RNR3, stronger effect = lower value 1.04 | locus YIL073C, strain SPO22, stronger effect = lower value 1.05 | locus YIL125W, strain kgd1, stronger effect = lower value 1.02 | locus YIR030C, strain dcg1, stronger effect = lower value 1 | locus YJL092W, strain hpr5, stronger effect = lower value 1.02 | locus YJL095W, strain BCK1 (second series), stronger effect = lower value 1.01 | locus YJL095W, strain BCK1, stronger effect = lower value 1.05 and 1.01 | locus YJL115W, strain asf1, stronger effect = lower value 0.997 | locus YJL129C, strain trk1, stronger effect = lower value 1.03 | locus YJL134W, strain LCB3, stronger effect = lower value 1.02 | locus YJL154C, strain vps35, stronger effect = lower value 1 | locus YJL164C, strain tpk1, stronger effect = lower value 1.01 | locus YJL166W, strain qcr8, stronger effect = lower value 1.01 | locus YJL168C, strain set2, stronger effect = lower value 1 | locus YJL187C, strain SWE1 (second series), stronger effect = lower value 1.04 | locus YJL187C, strain SWE1, stronger effect = lower value 1.01 | locus YJR043C, strain POL32, stronger effect = lower value 1.06
